# Source: the supplement of paper PMC10037445
# Whole data set: some 2,900 compounds, median “NF-kB SEAP reporter activity, fold change vs agonist alone” near 0.99, cut for the highest 2% near 2.6. For the sample, the highest values were picked, then their nearest neighbours and some compounds at random.
# Experiments:
# RAW-Dual [1] = assay: NF-kB SEAP reporter activity, fold change vs agonist alone; higher = enhanced NF-kB activity; conditions: library stock concentration (final ~1000-fold dilution): 10 mM
# Summary of the method: (§1)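 RAW-Dual macrophages were seeded in DMEM at 50,000 cells/well in 384-well plates, given 50 nL of library stock by pin tool, and given a PRR agonist 1 h later. Plates were held at 37 °C, 5% CO2 for 20 hours, after which supernatant was read for IRF by QuantiLuc luminescence and for NF-κB by QuantiBlue absorbance at 620 nm. Reporter activity is expressed as fold change over wells that received agonist alone. A well was called cytotoxic when IncuCyte confluency fell below 70% of agonist controls in both mask sets.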
# RAW-Dual [2] = assay: NF-kB SEAP reporter activity, fold change vs agonist alone; cytotoxicity flag (confluency mask): not cytotoxic; higher = enhanced NF-kB activity
# Summary of the method: as §1
# RAW-Dual [3] = assay: NF-kB SEAP reporter activity, fold change vs agonist alone; cytotoxicity flag (confluency mask): cytotoxic (confluency <70% of control); higher = enhanced NF-kB activity
# Summary of the method: as §1
# [4] = cytotoxicity flag (confluency mask): not cytotoxic, agonist: Imiquimod (TLR7) […]
# [5] = cytotoxicity flag (confluency mask): not cytotoxic, agonist: MPLA (TLR4) […]
# [6] = agonist: ODN 1826 (TLR9) 0.5 ug/mL
# [7] = agonist: Pam2CSK4 (TLR2/6) 0.1 ug/mL
# [8] = agonist: Pam3CSK4 (TLR2/1) 0.1 ug/mL
compound,measurement,setting,value
CC1OC(=O)C(C)C1CC(O)C(C)(O)C1CCC2(O)C3=CC(=O)C4CC(O)C(O)CC4(C)C3CCC12C (stereo unspecified),NF-kB SEAP reporter activity,RAW-Dual [1]; [4],1.02
same,NF-kB SEAP reporter activity,RAW-Dual [1]; [5],1.05
CC1OC(=O)C(C)C1CC(O)C(C)(O)C1CCC2(O)C3=CC(=O)C4CC(O)C(O)CC4(C)C3CCC12C (stereo unspecified) (library stock concentration (final ~1000-fold dilution): 10 mM),NF-kB SEAP reporter activity,RAW-Dual [2]; agonist: LPS (TLR4) 0.1 ug/mL,1.18
same,NF-kB SEAP reporter activity,RAW-Dual [2]; [6],1.02
same,NF-kB SEAP reporter activity,RAW-Dual [2]; [7],1.16
same,NF-kB SEAP reporter activity,RAW-Dual [2]; [8],1.23
CCOc1cc(N)c([N+](=O)[O-])cc1C(=O)NC1CCN(CC2CC=CCC2)CC1.O=C(O)C(O)C(O)C(=O)O (stereo unspecified),NF-kB SEAP reporter activity,RAW-Dual [1]; [4],1.28
same,NF-kB SEAP reporter activity,RAW-Dual [1]; [5],1.03
CCOc1cc(N)c([N+](=O)[O-])cc1C(=O)NC1CCN(CC2CC=CCC2)CC1.O=C(O)C(O)C(O)C(=O)O (stereo unspecified) (library stock concentration (final ~1000-fold dilution): 10 mM),NF-kB SEAP reporter activity,RAW-Dual [2]; agonist: LPS (TLR4) 0.1 ug/mL,1.38
same,NF-kB SEAP reporter activity,RAW-Dual [2]; [6],0.18
same,NF-kB SEAP reporter activity,RAW-Dual [2]; [7],0.898
same,NF-kB SEAP reporter activity,RAW-Dual [2]; [8],0.739
CCC(Nc1ncnc2[nH]cnc12)c1oc2ccccc2c(=O)c1-c1cccc(F)c1 (stereo unspecified),NF-kB SEAP reporter activity,RAW-Dual [1]; [4],0.582
same,NF-kB SEAP reporter activity,RAW-Dual [1]; [5],0.924
CCC(Nc1ncnc2[nH]cnc12)c1oc2ccccc2c(=O)c1-c1cccc(F)c1 (stereo unspecified) (library stock concentration (final ~1000-fold dilution): 10 mM),NF-kB SEAP reporter activity,RAW-Dual [2]; agonist: LPS (TLR4) 0.1 ug/mL,0.907
same,NF-kB SEAP reporter activity,RAW-Dual [2]; [6],0.718
same,NF-kB SEAP reporter activity,RAW-Dual [2]; [7],0.443
same,NF-kB SEAP reporter activity,RAW-Dual [2]; [8],0.61
O=C(Oc1cccc(F)c1OC(=O)c1cccc(O)c1)c1cccc(O)c1,NF-kB SEAP reporter activity,"RAW-Dual [1]; cytotoxicity flag (confluency mask): cytotoxic (confluency <70% of control), agonist: Imiquimod (TLR7) […]",0.964
same,NF-kB SEAP reporter activity,"RAW-Dual [1]; cytotoxicity flag (confluency mask): cytotoxic (confluency <70% of control), agonist: MPLA (TLR4) […]",1.24
O=C(Oc1cccc(F)c1OC(=O)c1cccc(O)c1)c1cccc(O)c1 (library stock concentration (final ~1000-fold dilution): 10 mM),NF-kB SEAP reporter activity,RAW-Dual [3]; agonist: LPS (TLR4) 0.1 ug/mL,1.21
same,NF-kB SEAP reporter activity,RAW-Dual [3]; [6],0.597
same,NF-kB SEAP reporter activity,RAW-Dual [3]; [7],0.639
same,NF-kB SEAP reporter activity,RAW-Dual [3]; [8],0.541
CC(C)C(NC(=O)c1ccc2ccccc2n1)C(=O)NC(CC(=O)O)C(=O)COc1c(F)cccc1F (stereo unspecified),NF-kB SEAP reporter activity,RAW-Dual [1]; [4],1.01
same,NF-kB SEAP reporter activity,RAW-Dual [1]; [5],1.14
CC(C)C(NC(=O)c1ccc2ccccc2n1)C(=O)NC(CC(=O)O)C(=O)COc1c(F)cccc1F (stereo unspecified) (library stock concentration (final ~1000-fold dilution): 10 mM),NF-kB SEAP reporter activity,RAW-Dual [2]; agonist: LPS (TLR4) 0.1 ug/mL,1.05
same,NF-kB SEAP reporter activity,RAW-Dual [2]; [6],1.05
same,NF-kB SEAP reporter activity,RAW-Dual [2]; [7],1.03
same,NF-kB SEAP reporter activity,RAW-Dual [2]; [8],1.26
CC12CCC3C(CCC4C(C)(C(=O)O)CCCC34C)(CC1=O)C2 (stereo unspecified) (library stock concentration (final ~1000-fold dilution): 10 mM),NF-kB SEAP reporter activity,RAW-Dual [2]; agonist: LPS (TLR4) 0.1 ug/mL,1.41
same,NF-kB SEAP reporter activity,RAW-Dual [2]; [6],1.11
same,NF-kB SEAP reporter activity,RAW-Dual [2]; [7],1.13
same,NF-kB SEAP reporter activity,RAW-Dual [2]; [8],1.02
CC12CCC3C(CCC4C(C)(C(=O)O)CCCC34C)(CC1=O)C2 (stereo unspecified),NF-kB SEAP reporter activity,RAW-Dual [1]; [4],0.95
same,NF-kB SEAP reporter activity,RAW-Dual [1]; [5],1.14
O=C1OC(=O)C2C3CCC(O3)C12 (stereo unspecified) (library stock concentration (final ~1000-fold dilution): 10 mM),NF-kB SEAP reporter activity,RAW-Dual [2]; agonist: LPS (TLR4) 0.1 ug/mL,3.23
same,NF-kB SEAP reporter activity,RAW-Dual [2]; [6],2
same,NF-kB SEAP reporter activity,RAW-Dual [2]; [7],1.84
same,NF-kB SEAP reporter activity,RAW-Dual [2]; [8],1.76
O=C1OC(=O)C2C3CCC(O3)C12 (stereo unspecified),NF-kB SEAP reporter activity,RAW-Dual [1]; [4],1.93
same,NF-kB SEAP reporter activity,RAW-Dual [1]; [5],2.03
CS(=O)(=O)O.Cc1c(O)cccc1C(=O)NC(CSc1ccccc1)C(O)CN1CC2CCCCC2CC1C(=O)NC(C)(C)C (stereo unspecified) (library stock concentration (final ~1000-fold dilution): 10 mM),NF-kB SEAP reporter activity,RAW-Dual [2]; agonist: LPS (TLR4) 0.1 ug/mL,4.08
same,NF-kB SEAP reporter activity,RAW-Dual [2]; [6],1.02
same,NF-kB SEAP reporter activity,RAW-Dual [2]; [7],0.418
same,NF-kB SEAP reporter activity,RAW-Dual [2]; [8],0.656
